Source: PubChem BioAssay (Tox21)
Records with an inconclusive call do not appear. A call without a number means that no potency is given here. Where a structure was tested more than once in an assay, its records may differ in their call. Active and inactive are the calls of the source. The call rests on the fitted dose curve.

Columns and labels:
[1] = target: Acetylcholinesterase (Homo sapiens) (UniProt P22303); experiment: Acetylcholinesterase (AChE) small molecule antagonists: colormetric cell-based qHTS assay (AID 1347395); further: nearly all actives have a fitted effect of over 30% in size
Acetylcholinesterase (Homo sapiens), sequence (P22303 whole entry, looked up): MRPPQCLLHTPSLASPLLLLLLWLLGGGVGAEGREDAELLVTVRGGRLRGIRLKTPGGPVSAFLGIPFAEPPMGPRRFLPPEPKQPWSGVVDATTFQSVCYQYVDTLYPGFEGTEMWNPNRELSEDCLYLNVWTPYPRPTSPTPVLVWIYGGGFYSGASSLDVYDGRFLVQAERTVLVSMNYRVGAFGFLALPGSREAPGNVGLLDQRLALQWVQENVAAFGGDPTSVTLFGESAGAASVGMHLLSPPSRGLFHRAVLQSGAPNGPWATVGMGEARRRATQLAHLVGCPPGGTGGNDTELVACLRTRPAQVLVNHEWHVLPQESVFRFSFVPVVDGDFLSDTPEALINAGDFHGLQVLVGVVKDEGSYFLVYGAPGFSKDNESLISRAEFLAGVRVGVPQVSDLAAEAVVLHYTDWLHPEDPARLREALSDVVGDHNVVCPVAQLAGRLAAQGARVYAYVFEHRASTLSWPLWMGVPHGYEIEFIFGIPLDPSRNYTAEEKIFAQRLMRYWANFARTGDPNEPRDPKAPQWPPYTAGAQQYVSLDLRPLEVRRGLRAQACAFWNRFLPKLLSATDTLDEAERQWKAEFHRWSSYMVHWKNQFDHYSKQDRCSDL
Summary of the method: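 Homogeneous whole-cell format. SH-SY5Y cells seeded overnight, dosed with compound (30 min, 37 C, 5% CO2), then given DTNB/acetylthiocholine cocktail for 90 min at 37 C; colorimetric signal.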

[2] = target: Acetylcholinesterase (Homo sapiens) (UniProt P22303); experiment: Acetylcholinesterase (AChE) small molecule antagonists: enzyme-based qHTS assay (AID 1347397); conditions: Potency: AChE enzyme activity inhibition; outcome: AChE enzyme activity inhibition; further: nearly all actives have a fitted effect of over 55% in size
Summary of the method: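 rhAChE 50 mU/mL (dispensed) + cpd or DMSO, 30 min RT; add DTNB/acetylthiocholine cocktail, 10 min RT; colorimetric thiocholine readout. qHTS, 1536-well format.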

[3] = target: Acetylcholinesterase (Homo sapiens) (UniProt P22303); experiment: Acetylcholinesterase (AChE) small molecule antagonists: fluorescence cell-based qHTS assay (AID 1347398); conditions: Potency: AChE activity; outcome: AChE activity; further: nearly all actives have a fitted effect of over 50% in size; further: potency means the concentration at half of the fitted maximal effect
Summary of the method: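 Read-out is Thiolite Green fluorescence at Ex/Em = 490/520 nm, formed by reaction with thiocholine released when cellular AChE in SH-SY5Y cells hydrolyzes acetylthiocholine. Compounds were preincubated 30 min at 37 C before substrate.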

[4] = target: Acetylcholinesterase (Homo sapiens) (UniProt P22303); experiment: Acetylcholinesterase (AChE) small molecule antagonists: enzyme-based qHTS assay with human liver microsomes (AID 1347399); conditions: Potency: qHTS inhibition; outcome: qHTS inhibition; further: nearly all actives have a fitted effect of over 60% in size
Summary of the method: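 Recombinant human AChE (50 mU/mL in the enzyme mix) and human liver microsomes (0.25 mg/mL final) were preincubated with compound and NADPH (0.25 mg/mL final) for 30 min at 37 C. Acetylthiocholine/DTNB was then added; thiocholine was read colorimetrically after 10 min at room temperature.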

| Compound | Potency [1] | Potency [2] | Potency [3] | Potency [4] | activity, negative = inhibition [1] | activity change, negative = inhibition [2] | activity change, negative = inhibition [3] | activity change, negative = inhibition [4] |
| --- | --- | --- | --- | --- | --- | --- | --- | --- |
| CCCCCOC(=O)COc1cc(N2C(=O)C3=C(CCCC3)C2=O)c(F)cc1Cl | inactive | inactive | inactive | inactive | – | – | – | – |
| C/C=C(\C)C(=O)OC/C=C(\C)CCC=C(C)C | inactive | inactive | inactive | inactive | – | – | – | – |
| COc1cc(O)cc(O)c1 | inactive | inactive | inactive | inactive | – | – | – | – |
| CCCCCC(C)N (stereo not given) | inactive | inactive | inactive | inactive | – | – | – | – |
| CC(C=O)c1ccccc1 (stereo not given) | inactive | inactive | inactive | inactive | – | – | – | – |
| C=C(C)C(=O)OCC(CC)(COC(=O)C(=C)C)COC(=O)C(=C)C | inactive | inactive | inactive | inactive | – | – | – | – |
| COc1cc(-c2ccc(=O)[nH]n2)ccc1OC(F)F | inactive | inactive | inactive | inactive | – | – | – | – |
| Nc1ccccc1Nc1ccccc1 | inactive | inactive | inactive | inactive | – | – | – | – |
| O=C(O)c1cccc(O)c1 | inactive | inactive | inactive | inactive | – | – | – | – |
| OC1C(O)C(O)C(O)C(O)C1O (stereo not given) | inactive | inactive | inactive | inactive | – | – | – | – |
| CCc1c(C(=O)NN2CCCCC2)nn(-c2ccc(Cl)cc2Cl)c1-c1ccc(Br)cc1 | inactive | inactive | inactive | inactive | – | – | – | – |
| Oc1cc(O)c2c(c1)O[C@H](c1ccc(O)c(O)c1)[C@H](O)C2 | inactive | inactive | inactive | inactive | – | – | – | – |
| CC1COc2ccccc2N1C(=O)C(Cl)Cl (stereo not given) | inactive | inactive | inactive | inactive | – | – | – | – |
| CN1C(=O)N(C)C(O)C1O (stereo not given) | inactive | inactive | inactive | inactive | – | – | – | – |
| Cc1c(-c2cccnc2)c2ccccc2n1CCCCC(=O)O | inactive | inactive | inactive | inactive | – | – | – | – |
| Cc1ccc(C(=O)O)o1 | inactive | inactive | inactive | inactive | – | – | – | – |
| Cc1cc(O)cc2c1O[C@](C)(CCC[C@H](C)CCC[C@H](C)CCCC(C)C)CC2 | inactive | inactive | inactive | inactive | – | – | – | – |
| Oc1ccc2c(c1)CCC2 | inactive | inactive | inactive | inactive | – | – | – | – |
| COc1ccc(C(Cl)=C(c2ccc(OC)cc2)c2ccc(OC)cc2)cc1 | inactive | inactive | inactive | inactive | – | – | – | – |
| CC(C)CC(=O)CC(C)C | inactive | inactive | inactive | inactive | – | – | – | – |

| Compound | Potency [1] | Potency [2] | Potency [3] | Potency [4] | activity, negative = inhibition [1] | activity change, negative = inhibition [2] | activity change, negative = inhibition [3] | activity change, negative = inhibition [4] |
| --- | --- | --- | --- | --- | --- | --- | --- | --- |
| CC(=O)OC(C)C | inactive | inactive | inactive | inactive | – | – | – | – |
| O=C(O)C1CCC(C(=O)O)CC1 (stereo not given) | inactive | inactive | inactive | inactive | – | – | – | – |
| CC(C)CC(C)(C)C | inactive | inactive | inactive | inactive | – | – | – | – |
| CC1(C)NC(=O)NC1=O | inactive | inactive | inactive | inactive | – | – | – | – |
| NNc1nc(-c2ccc([N+](=O)[O-])cc2)cs1 | inactive | inactive | inactive | inactive | – | – | – | – |
| CCN1CCc2nc(N)oc2CC1 | inactive | inactive | inactive | inactive | – | – | – | – |
| O=C(O)CCCc1c[nH]c2ccccc12 | inactive | inactive | inactive | inactive | – | – | – | – |
| CCCCOCCOCCOC(C)=O | inactive | inactive | inactive | inactive | – | – | – | – |
| Cc1cc(=O)[nH]c(C(C)C)n1 | inactive | inactive | inactive | inactive | – | – | – | – |
| CC(C)CCCCCCCOC(=O)c1ccc(C(=O)OCCCCCCCC(C)C)c(C(=O)OCCCCCCCC(C)C)c1 | inactive | inactive | inactive | inactive | – | – | – | – |
| O=S(=O)(O)c1cc(S(=O)(=O)O)c2c(N=Nc3ccccc3)c(O)ccc2c1 | inactive | inactive | inactive | inactive | – | – | – | – |
| CCCCCCCCCCCCCCC | inactive | inactive | inactive | inactive | – | – | – | – |
| CCn1c2ccccc2c2ccccc21 | inactive | inactive | inactive | inactive | – | – | – | – |
| COc1ccc2c(c1)c(CC(=O)OCC(=O)O)c(C)n2C(=O)c1ccc(Cl)cc1 | inactive | inactive | inactive | inactive | – | – | – | – |
| O=C1Cc2cc(Cl)ccc2N1 | inactive | inactive | inactive | inactive | – | – | – | – |
| CC(=O)Nc1ccc(N)cc1 | inactive | inactive | inactive | inactive | – | – | – | – |
| CCCCCNCCCCC | inactive | inactive | inactive | inactive | – | – | – | – |
| CC[N+](CC)(CC(=O)Nc1c(C)cccc1C)Cc1ccccc1 (tested in a mixture with another compound) | inactive | inactive | inactive | inactive | – | – | – | – |
| NCC1CCC(C(=O)Oc2ccc(CCC(=O)O)cc2)CC1 (stereo not given) | inactive | inactive | inactive | inactive | – | – | – | – |
| NC(=O)NNC(N)=O | inactive | inactive | inactive | inactive | – | – | – | – |

| Compound | Potency [1] | Potency [2] | Potency [3] | Potency [4] | activity, negative = inhibition [1] | activity change, negative = inhibition [2] | activity change, negative = inhibition [3] | activity change, negative = inhibition [4] |
| --- | --- | --- | --- | --- | --- | --- | --- | --- |
| Nc1ccc(S(=O)(=O)Nc2ccnn2-c2ccccc2)cc1 | – | – | – | – | -0.528% [at 23.6 µM] (inactive) | -0.415% [at 23.6 µM] (inactive) | 5.71% [at 23.8 µM] (inactive) | -0.674% [at 23.6 µM] (inactive) |
| CCOC(=O)C1=C(C)NC(C)=C(C(=O)OC)C1c1cccc(Cl)c1Cl (stereo not given) | inactive | inactive | inactive | inactive | – | – | – | – |
| CN1CCC[C@@H]1c1cccnc1 | inactive | inactive | inactive | inactive | – | – | – | – |
| OCCc1ccccc1 | inactive | inactive | inactive | inactive | – | – | – | – |
| CCCCCC/C=C/C(=O)OC | inactive | inactive | inactive | inactive | – | – | – | – |
| Cc1ccc(Cl)cc1N | inactive | inactive | inactive | inactive | – | – | – | – |
| CCCCCCCC/C=C\CCCCCCCCN | inactive | inactive | inactive | inactive | – | – | – | – |
| O=Cc1ccccc1O | inactive | inactive | 35.6 µM (active) and inactive | inactive | – | – | – | – |
| N[C@H](Cc1c[nH]c2ccccc12)C(=O)O | inactive | inactive | inactive | inactive | – | – | – | – |
| CCCNC(C)C(=O)Nc1c(C)csc1C(=O)OC (stereo not given) | inactive | inactive | inactive | inactive | – | – | – | – |
| CC(=O)OC1CCC(C(C)(C)C)CC1 (stereo not given) | inactive | inactive | inactive | inactive | – | – | – | – |
| Cc1cc2c(C(C)C)c(O)c(O)c(C=O)c2c(O)c1-c1c(C)cc2c(C(C)C)c(O)c(O)c(C=O)c2c1O | inactive | inactive | inactive | inactive | – | – | – | – |
| NNC(=O)CP(=O)(c1ccccc1)c1ccccc1 | inactive | inactive | inactive | inactive | – | – | – | – |
| OCC1CCC(CO)CC1 (stereo not given) | inactive | inactive | inactive | inactive | – | – | – | – |
| O=[N+]([O-])c1ccc2c(c1)Cc1ccccc1-2 | inactive | inactive | 39.9 µM (active) and inactive | inactive | – | – | – | – |
| CN1C[C@@H]2C[C@H]1CN2c1cc2c(cc1F)c(=O)c(C(=O)O)cn2C1CC1 | – | – | – | – | 1.26% [at 23.6 µM] (inactive) | -0.543% [at 23.6 µM] (inactive) | 1.64% [at 23.8 µM] (inactive) | 0.0665% [at 23.6 µM] (inactive) |
| CC1(C)OC[C@@H]2O[C@@]3(C(=O)O)OC(C)(C)O[C@H]3[C@@H]2O1 | inactive | inactive | inactive | inactive | – | – | – | – |
| CN(C)C=O | inactive | inactive | inactive | inactive | – | – | – | – |
| CCCCOCCOCCOC(=O)CCCCC(=O)OCCOCCOCCCC | inactive | inactive | inactive | inactive | – | – | – | – |
| CC(=O)Oc1c(C)c(C)c2c(c1C)CC[C@@](C)(CCC[C@H](C)CCC[C@H](C)CCCC(C)C)O2 | inactive | inactive | inactive | inactive | – | – | – | – |
